# Inconclusive results are not listed. Entries that show only a call come without a potency. A number with no mark means an inactive call. Active and inactive are the calls of the source. The call rests on the fitted dose curve; in most records, active means well fitted curve in the direction sought with a large enough effect; inconclusive means small, poorly fitted or top-dose-only effect, or another doubt; inactive means no such curve, though single readings can be large; an effect the other way counts as inactive or inconclusive.
# Assays:
# JEG-3 = assay: Primary qHTS to identify gynecologic anti-cancer compounds using libraries of approved drugs and bioactive compounds (AID 1345084); settings: Gynecologic cancer cell panel viability, ATPlite luminescence, 48 h; series mostly up to 57.5 µM; further: nearly all actives have a fitted effect of over 55% in size
# In short: (§1)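 Cell viability after 48 h drug treatment, ATPlite luminescence readout; five doses.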
# OV90 = assay: as above; settings: Gynecologic cancer cell panel viability, ATPlite luminescence, 48 h; series mostly up to 57.5 µM
# In short: as §1
# PA-1 = assay: as above; settings: Gynecologic cancer cell panel viability, ATPlite luminescence, 48 h; series mostly up to 57.5 µM
# In short: as §1
# SKOV3 = assay: as above; settings: Gynecologic cancer cell panel viability, ATPlite luminescence, 48 h; series mostly up to 57.5 µM
# In short: as §1
# Tov-21-G = assay: as above; settings: Gynecologic cancer cell panel viability, ATPlite luminescence, 48 h; series mostly up to 57.5 µM
# In short: as §1
# Tov112D = assay: as above; settings: Gynecologic cancer cell panel viability, ATPlite luminescence, 48 h; series mostly up to 57.5 µM
# In short: as §1
# [1] = qHTS assay to identify inhibitors of the type 1 interferon - major histocompatibility complex class I in skeletal muscle: Counter screen cell viability and HiBit confirmation (AID 1347412); settings: iHSKM muscle cells + IFN-b, HiBiT or CellTiter-Glo, 24 h; HiBiT; further: nearly all actives have a fitted effect of over 60% in size
# In short: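 Duplicate plates, pinned identically: one read for HiBiT-tagged endogenous HLA-B luminescence, the other for ATP-content viability via CellTiter Glo. Cells were genome-engineered human myoblasts given 4 ng/ml IFN-b; compounds 12-pt, 1:3 from 46 uM final; 24 hr exposure.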
# Potency means the concentration at half of the fitted maximal effect.
smiles,measurement,setting,value
Clc1cccc(-c2nnnn2Cc2cccnc2)c1Cl,Potency,JEG-3,inactive
same,Potency,OV90,inactive
same,Potency,PA-1,inactive
same,Potency,SKOV3,inactive
same,Potency,Tov-21-G,inactive
same,Potency,Tov112D,inactive
COc1cc(C)c(Sc2cnc(NC(=O)c3ccc(CNC(C)C(C)C)cc3)s2)cc1C(=O)N1CCN(C(C)=O)CC1 (stereo not given),Potency,JEG-3,inactive
same,Potency,OV90,inactive
same,Potency,PA-1,22.4 µM (active)
Cn1c(CNc2ccc(C(=N)N)cc2)nc2cc(C(=O)N(CCC(=O)O)c3ccccn3)ccc21,Potency,JEG-3,inactive
same,Potency,OV90,inactive
same,Potency,PA-1,inactive
same,Potency,SKOV3,inactive
same,Potency,Tov-21-G,inactive
same,Potency,Tov112D,inactive
O=C(O)Cn1nnc(-c2cc(N3CCC(Oc4cc(F)ccc4Br)CC3)no2)n1,Potency,JEG-3,inactive
same,Potency,OV90,inactive
same,Potency,PA-1,inactive
same,Potency,SKOV3,inactive
same,Potency,Tov-21-G,inactive
same,Potency,Tov112D,inactive
CC(O)C1C(=O)N2C(C(=O)O)=C(SC3CNC(C(=O)N(C)C)C3)C(C)C12 (stereo not given),Potency,JEG-3,inactive
same,Potency,OV90,inactive
same,Potency,PA-1,inactive
same,Potency,SKOV3,inactive
same,Potency,Tov-21-G,inactive
same,Potency,Tov112D,inactive
COc1cccc(Nc2c(C(N)=O)cnc3c(C)cc(S(=O)(=O)c4cccc(C(=O)N(C)C)c4)cc23)c1,Potency,JEG-3,inactive
same,Potency,OV90,inactive
same,Potency,PA-1,inactive
same,Potency,SKOV3,inactive
same,Potency,Tov-21-G,inactive
same,Potency,Tov112D,inactive
Cc1cc(Nc2ncnc3ccc(-c4ccc(CNCCS(C)(=O)=O)o4)cc23)ccc1Oc1ccn2ncnc2c1,Potency,JEG-3,inactive
same,Potency,OV90,inactive
same,Potency,PA-1,inactive
same,Potency,SKOV3,inactive
same,Potency,Tov-21-G,inactive
same,Potency,Tov112D,inactive
CCCCCN(CCC12CC3CC(CC(C3)C1)C2)C(=O)NCCCc1ccncc1,Potency,JEG-3,inactive
same,Potency,OV90,inactive
same,Potency,PA-1,inactive
same,Potency,SKOV3,inactive
same,Potency,Tov-21-G,inactive
same,Potency,Tov112D,inactive
CCNC(=O)Nc1ccc2ncc(Nc3ccc(C)cc3)nc2n1,Potency,JEG-3,inactive
same,Potency,OV90,inactive
same,Potency,PA-1,inactive
same,Potency,SKOV3,inactive
same,Potency,Tov-21-G,inactive
same,Potency,Tov112D,inactive
Cc1ccc(NC(=O)C2(c3ccc4c(c3)OC(F)(F)O4)CC2)nc1-c1cccc(C(=O)O)c1,Potency,JEG-3,inactive
same,Potency,OV90,inactive
same,Potency,PA-1,inactive
same,Potency,SKOV3,inactive
same,Potency,Tov-21-G,inactive
same,Potency,Tov112D,inactive
CC(C)c1noc(N2CCC(COc3ccc(-c4ccc(S(C)(=O)=O)cc4)nc3)CC2)n1,Potency,JEG-3,inactive
same,Potency,OV90,inactive
same,Potency,PA-1,inactive
same,Potency,SKOV3,inactive
same,Potency,Tov-21-G,inactive
same,Potency,Tov112D,inactive
O=C(c1cncc(Br)c1)N1CCC(N2CCCC2)CC1,Potency,JEG-3,inactive
same,Potency,OV90,inactive
same,Potency,PA-1,inactive
same,Potency,SKOV3,inactive
same,Potency,Tov-21-G,inactive
same,Potency,Tov112D,inactive
O=C1CCC[C@@H]2[C@H]3CCC[N+]4([O-])CCC[C@@H](CN12)[C@@H]34 (stereo not given in full),Potency,JEG-3,inactive
same,Potency,OV90,inactive
same,Potency,PA-1,inactive
same,Potency,SKOV3,inactive
same,Potency,Tov-21-G,inactive
same,Potency,Tov112D,inactive
Cn1c(=O)n(-c2ccc(C(C)(C)C#N)cc2)c2c3cc(-c4cnc5ccccc5c4)ccc3ncc21,Potency,JEG-3,inactive
same,Potency,OV90,1.41 µM (active)
COc1ccc2c(c1)CC[C@@H](CN(C)CC(=O)O)[C@H]2c1ccccc1,Potency,JEG-3,inactive
same,Potency,OV90,inactive
same,Potency,PA-1,inactive
same,Potency,SKOV3,inactive
same,Potency,Tov-21-G,inactive
same,Potency,Tov112D,inactive
CCCNC(=O)Nc1ccc(Oc2ncnc3cc(OC)c(OC)cc23)cc1Cl,Potency,JEG-3,inactive
same,Potency,OV90,inactive
same,Potency,PA-1,inactive
same,Potency,SKOV3,inactive
same,Potency,Tov-21-G,inactive
same,Potency,Tov112D,inactive
CC(C)(C)c1cc(NC(=O)Nc2ccc(-c3cn4c(n3)sc3cc(OCCN5CCOCC5)ccc34)cc2)no1,Potency,JEG-3,inactive
same,Potency,OV90,inactive
same,Potency,PA-1,inactive
same,Potency,SKOV3,inactive
same,Potency,Tov-21-G,inactive
same,Potency,Tov112D,inactive
N#Cc1c(O)c2c(-c3ccc(-c4ccccc4O)cc3)csc2[nH]c1=O,Potency,JEG-3,inactive
same,Potency,OV90,inactive
same,Potency,PA-1,inactive
same,Potency,SKOV3,inactive
same,Potency,Tov-21-G,inactive
same,Potency,Tov112D,inactive
C[C@]1(CO)CN(c2cc(C(=O)Nc3ccc4c(c3)-c3c(c(C(N)=O)nn3-c3ccc(F)cc3)CC4)c(Cl)cn2)C[C@@]1(C)CO,Potency,JEG-3,inactive
same,Potency,OV90,inactive
same,Potency,PA-1,11.2 µM (active)
CN(C1CCc2c(c3ccccc3n2CC(=O)O)C1)S(=O)(=O)c1ccc(F)cc1 (stereo not given),Potency,JEG-3,inactive
same,Potency,OV90,inactive
same,Potency,PA-1,inactive
same,Potency,SKOV3,inactive
same,Potency,Tov-21-G,inactive
same,Potency,Tov112D,inactive
C=CC(=O)Nc1cccc(Oc2nc(Nc3ccc(N4CCN(C)CC4)cc3)ncc2Cl)c1,Potency,JEG-3,inactive
same,Potency,OV90,inactive
same,Potency,PA-1,8.91 µM (active)
same,Potency,SKOV3,3.16 µM (active)
same,Potency,Tov-21-G,8.91 µM (active)
same,Potency,Tov112D,5.62 µM (active)
same,Potency,[1],22.2 µM (active)
Clc1cccc(-n2nnnc2NCc2ccccc2Oc2ccccn2)c1Cl,Potency,JEG-3,inactive
same,Potency,OV90,inactive
same,Potency,PA-1,inactive
same,Potency,SKOV3,inactive
same,Potency,Tov-21-G,inactive
same,Potency,Tov112D,inactive
CC(=O)c1c(C)c2cnc(Nc3ccc(N4CCNCC4)cn3)nc2n(C2CCCC2)c1=O,"activity change, negative = cytotoxicity",JEG-3,-5.97% [at 6.55 µM]
same,"activity change, negative = cytotoxicity",OV90,15% [at 6.55 µM]
same,"activity change, negative = cytotoxicity",PA-1,-9.61% [at 6.55 µM]
same,"activity change, negative = cytotoxicity",SKOV3,4.84% [at 6.55 µM]
same,"activity change, negative = cytotoxicity",Tov-21-G,-13.1% [at 6.55 µM]
same,"activity change, negative = cytotoxicity",Tov112D,-4.97% [at 6.55 µM]
CCOc1ccccc1OCCNC(C)Cc1ccc(OC)c(S(N)(=O)=O)c1 (stereo not given),Potency,JEG-3,inactive
same,Potency,OV90,inactive
same,Potency,PA-1,inactive
same,Potency,SKOV3,inactive
same,Potency,Tov-21-G,inactive
same,Potency,Tov112D,inactive

# Reference: PubChem BioAssay (NCATS)
